A selection: hits, their analogues and other compounds. The true share with any hit is near 2.6%.
Cruzain inh Det = qHTS Assay for Promiscuous and Specific Inhibitors of Cruzain (with detergent). hit rate 0.43% among 200,000. Potency, µM, without a hit: max response, negative = inhibition, usual class: inhibitors. purified cruzain, Z-FR-AMC fluorescence, 0.01% Triton. Cruzipain (Trypanosoma cruzi), P25779;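 further: plate controls were neutral wells for no effect and buffer without enzyme for full effect; nearly all actives have a fitted effect of over 40% in size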
Target sequence (P25779 123-467 limits assumed): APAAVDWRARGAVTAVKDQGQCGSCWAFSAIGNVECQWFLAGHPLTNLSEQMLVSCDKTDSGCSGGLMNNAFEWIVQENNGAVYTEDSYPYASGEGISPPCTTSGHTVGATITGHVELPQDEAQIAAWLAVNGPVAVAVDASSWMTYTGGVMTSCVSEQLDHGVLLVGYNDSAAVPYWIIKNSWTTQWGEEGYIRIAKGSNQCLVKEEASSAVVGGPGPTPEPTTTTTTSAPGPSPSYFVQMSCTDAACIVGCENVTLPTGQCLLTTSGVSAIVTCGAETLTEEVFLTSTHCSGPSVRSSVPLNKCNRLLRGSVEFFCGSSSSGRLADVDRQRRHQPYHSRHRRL
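Z-FR-AMC hydrolysis (2 uM substrate) by cruzain (1.5 nM) monitored kinetically at ex 360/em 450 nm after 15 min room-temperature compound exposure; 0.01% Triton X-100, pH 5.5, 5 mM DTT.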
Cruzain noTriton = qHTS Assay for Promiscuous and Specific Inhibitors of Cruzain (without detergent); Potency, µM, for inactives: max response, negative = inhibition, actives largely listed as inhibitors; Cruzipain (Trypanosoma cruzi), P25779; hit rate 2.3% among 200,000; AID 1476, 2009; purified cruzain, Z-FR-AMC fluorescence, no detergent;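 further: plate controls were enzyme without inhibitor for no effect and buffer without enzyme for full effect; nearly all actives have a fitted effect of over 40% in size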
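Detergent-free condition (0.00005% Triton X-100) in acetate buffer pH 5.5 with DTT. 1.5 nM enzyme and compound were pre-mixed 15 min, then 2 uM Z-FR-AMC substrate added; reaction progress from fluorescence change between first and third reads (60 s).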
* hit, by the source's call; ? = inconclusive. The call rests on the fitted dose curve; in most records, active means well fitted curve in the direction sought with a large enough effect; inconclusive means small, poorly fitted or top-dose-only effect, or another doubt; inactive means no such curve, though single readings can be large; an effect the other way counts as inactive or inconclusive. Potency means the concentration at half of the fitted maximal effect.

SMILES	Cruzain inh Det	Cruzain noTriton
CC(C)(C)OC(=O)N1CCC(c2c(C(=O)NCc3ccco3)cnn2-c2ccc(F)cc2)CC1	-6%	?
CCN(CC)CCCNC(=O)c1c2c(nc3ccccc13)C(=O)N(C1CCCCC1)C2	-3%	1%
COc1ccc(-c2nn3c(=O)cc(CN4CCN(S(=O)(=O)c5ccc(C)cc5)CC4)nc3s2)cc1	1%	-9%
CC[C@H](C)[C@@H](NC(=O)O[C@@H]1C(=O)c2ccc(OC)cc2O[C@H]1c1cccc(C(F)(F)F)c1)C(=O)OC	5%	-3%
O=S(=O)(c1ccccc1)c1nc(-c2ccco2)oc1NCCN1CCOCC1	-4%	-1%
CCOC(=O)c1c(-c2ccc(C)cc2)csc1NC(=O)c1nc(SC(C)C)ncc1Cl	-3%	-5%
O=C(COc1cccc(Cl)c1)N/N=C\c1cc2ccccc2nc1Cl	9%	-18%
COc1ccc(S(=O)(=O)Nc2cccc(S(=O)(=O)N3CCCCCC3)c2)cc1	-5%	2%
O=C(NCc1ccccc1Cl)C1CCCN(c2nc3ccccc3n3cccc23)C1 (stereo unspecified)	-5%	?
O=C(O)[C@@H](c1ccccc1)N1Cc2ccccc2C1=O	-27%	16µM*
Cc1[nH]nc(-c2ccc(OCc3cnn(-c4ccccc4)c3)cc2O)c1Oc1ccccc1F	2%	20µM*
CC1CCc2c(sc(NC(=O)CSc3nc4c(c(C(F)(F)F)n3)CCc3ccccc3-4)c2C(N)=O)C1 (stereo unspecified)	-2%	10µM*
CCc1cccc(CC)c1NC(=O)c1c(C)oc2ccc(O)c(CN3CCN(C)CC3)c12	-2%	-5%
O=C1CCc2cc(S(=O)(=O)NC(C(=O)Nc3ccc(F)cc3)c3ccccc3)ccc2N1 (stereo unspecified)	0%	0%
O=C(CCc1ccccc1)NC(NC(=S)Nc1ccc(Br)cc1)C(Cl)(Cl)Cl (stereo unspecified)	4%	10µM*
COc1ccc(CNC(=O)COC(=O)c2cc(-c3ccc(Cl)s3)nc3ccccc23)cc1	4%	-18%
COc1ccc(C(CC(=O)Nc2ccc(F)cc2)c2ccccc2)cc1 (stereo unspecified)	-3%	17%
CCCCC(=O)Nc1cccc(-c2nc3ccccc3s2)c1	-14%	-5%
Cc1ccc(C(=O)NCC(=O)NCC(=O)OCc2ccc(Cl)cc2)cc1	-3%	1%
CCOC(=O)c1c(C)[nH]c(CCC(=O)NCc2ccc(CC)cc2)c1C	1%	25%
COc1cccc(Nc2sc(C(=O)c3ccc4c(c3)OCO4)c(N)c2S(=O)(=O)c2ccccc2)c1	-1%	7.9µM*
O=C(COC(=O)/C=C/c1ccccc1[N+](=O)[O-])Nc1ccc(OCc2ccccc2)cc1	3%	25µM*
O=C(CSc1ncc2c(n1)-c1ccccc1N(Cc1ccc(F)cc1)S2(=O)=O)NCc1ccccc1	2%	-9%
COc1cccc(NC(=O)Cn2c(=O)n(CCC(=O)NCCc3ccc(Cl)cc3)c(=O)c3ccccc32)c1	-3%	-9%
COc1ccc(NC(=O)c2ccc(CNc3c(NC4CCCCC4)c(=O)c3=O)cc2)c(OC)c1	0%	?
SMILES	Cruzain inh Det	Cruzain noTriton
Cc1ccc(NC(=O)/C(C#N)=C/c2cc(C)n(-c3ccc(N4CCOCC4)c([N+](=O)[O-])c3)c2C)c(C)c1	-1%	?
Cc1nc(Nc2ccc(Cl)cc2)cc(-c2ccccc2)n1	-18%	-12%
COc1ccccc1CNC(=O)c1ccc(-c2nc(CS(=O)c3ccc(C)cc3)c(C)o2)cc1 (stereo unspecified)	0%	5%
Cc1nc2c(ccc3nc(NC(=O)c4ccc5c(c4)OCCO5)sc32)s1	14µM*	2%
O=C(Nc1nnc(COc2ccc(Cl)cc2)s1)c1ccc([N+](=O)[O-])cc1	4%	-9%
COc1ccccc1CNC(=O)CSc1nc(=O)[nH]c2c1CCCC2	-1%	10%
Cc1ccc(S(=O)(=O)c2nc(-c3ccco3)oc2SCC(=O)c2ccc(Cl)cc2)cc1	-8%	?
COc1ccc(-n2ncc(C(=O)NCc3ccc4c(c3)OCO4)c2C2CCN(C(=O)OC(C)(C)C)CC2)cc1	-9%	8%
O=[N+]([O-])c1ccc(N/N=C\c2ccccc2OCc2ccccc2)cc1	-3%	25µM*
COc1ccc(NS(=O)(=O)c2cc([N+](=O)[O-])ccc2N/N=C\c2c(C)[nH]c3ccccc23)cc1	2%	?
CC1=C(C)CS(=O)N(S(=O)(=O)c2ccccc2)C1 (stereo unspecified)	-26%	-24%
Cc1ccc(C2C(=O)N(C3CCCCCC3)CC(=O)N2CCC2=CCCCC2)cc1 (stereo unspecified)	1%	-6%
COc1ccc(-c2c(C)cc3oc(=O)cc(-c4ccccc4)c3c2C)cc1	-2%	32µM*
CCOC(=O)C(=O)C1(C(=O)OCC)Oc2cc(OC)cc(OC)c2C(=O)C1c1ccccc1 (stereo unspecified)	-6%	-17%
COc1cc(/C=C(\C#N)c2nc3ccccc3[nH]2)cc(Cl)c1OCc1ccccc1Cl	0%	10µM*
O=C(NCc1ccc(-c2nc3ccccc3s2)cc1)c1cc2ccccc2o1	-3%	13µM*
COc1ccc(C2Nc3ccc4ccccc4c3-c3c2c(=O)oc2ccccc32)cc1 (stereo unspecified)	6%	10µM*
O=C(N/N=C/c1c[nH]c2ccccc12)c1cccc([N+](=O)[O-])c1	-12%	1%
Cc1cccc(N2C(=O)c3cccc4c(N5CCCCC5)c([N+](=O)[O-])cc(c34)C2=O)c1C	-6%	?
Cc1cc(NC(=O)CSc2nc(-c3ccco3)cc(C(F)(F)F)n2)no1	-4%	20µM*
Cc1nc2nncn2c(NCc2ccc(Cl)cc2)c1C	1%	-1%
C=C[C@@H]1CN2CC[C@H]1CC2[C@H](O)c1ccnc2ccccc12 (stereo partly specified)	4%	-3%
Cc1ccc2nc(-c3ccccc3)nc(SC(C)C(=O)NCc3cccs3)c2c1 (stereo unspecified)	-4%	-27%
O=Nc1c(-c2c(O)[nH]c3cc(Br)ccc23)[nH]c2ccccc12	-3%	32µM*
CCSc1ccccc1C(=O)Nc1ccc(-c2nc3ccccc3s2)c(O)c1	1%	7.9µM*
SMILES	Cruzain inh Det	Cruzain noTriton
CCCCNc1nc2c(S(=O)(=O)c3ccc(Br)cc3)nnn2c2ccsc12	-1%	-3%
CCOc1ccccc1CNC(=O)c1cc2oc3ccccc3c2n1CC	-17%	32µM*
C=CCSc1nnc(NC(=O)COc2ccc3ccccc3c2)s1	4%	13µM*
CC(C)CC(NC(=O)C1CCCN1C(=O)OC(C)(C)C)C(=O)NCC(N)=O (stereo unspecified)	2%	-5%
CCOC(=O)c1ccc(NC(=O)CC2C(=O)N(c3ccc(F)cc3)C(=O)N2Cc2cccnc2)cc1 (stereo unspecified)	-5%	2%
CCNc1nc(SC(C(C)=O)C(C)=O)nc(N(C)C)n1	5%	-2%
Cc1ccc2cc(CN(Cc3ccc4c(c3)OCO4)Cc3nnnn3Cc3ccco3)c(=O)[nH]c2c1C	-1%	32µM*
CCOC(=O)Cn1c(=O)n(-c2ccccc2OC)c2nc(-c3ccccc3)nc(C(N)=O)c21	-10%	?
O=C(CN1C(=O)CC(c2ccccc2)=Nc2ccccc21)Nc1ccc(Br)cc1	0%	45%
COC(=O)c1cc2sc(Cl)cc2n1CC(=O)NCCC(C)C	3%	25µM*
CC(C)CCNC(=O)Nc1ccc2c(c1)N(C)C(=O)c1ccccc1S2	-4%	12%
